Assay results: ChEMBL document CHEMBL3988442, “University of Dundee, Small-Polar-MMV Screening Library” (2021)
Screen size: about 48,000 compounds; about 13,000 (27%) showed an effect of 50% or more. Some of the results follow.

tested on: Wolbachia pipientis; test: Anti-Wolbachia Cell-Based Screen; type: functional; design: scale not given: in the data most compounds retested in dose-response had high values; details: 5 µM

| Structure (SMILES) | Percent Effect |
| --- | --- |
| Cc1nsc(C(=O)N2CCc3ccccc3C2)n1 | 14.75% |
| O=c1n(Cc2ccccn2)nc(C2CCNCC2)n1Cc1ccccc1 | -4.835% |
| Cn1cccc1C(=O)N1CCc2ncnc(N3CCOCC3)c2CC1 | -2.151% |
| Cc1ccc(-c2nc(CN3CCOC(Cn4cccn4)C3)co2)cc1 (centres undefined) | 108.6% |
| Cc1ncc(S(C)(=O)=O)c(N(C)CCCc2cnn(C)c2)n1 | 106.8% |
| Cc1cc(C)c(CNC(=O)N2CCCC2c2ccccn2)c(=O)[nH]1 (centres undefined) | 93.91% |
| O=C(NC1CCCC1)[C@H]1C[C@H]2OCC[C@H]2N(Cc2ccoc2)C1.O=C(O)C(F)(F)F | 13.19% |
| Cc1n[nH]cc1CNC1(c2ccc(F)cc2)CCCC1 | 2.933% |
| O=C(Cc1ccccc1)NC[C@H]1Cn2ccnc2CO1 | -7.774% |
| Cc1ccc(F)cc1C(=O)N1CCOCC12CCCC2 | 111.7% |
| CN(C)CCn1c(=O)oc2ccc(NC(=O)c3cc(Cl)c[nH]3)cc21 | -2.174% |
| Cc1nn(C)c(C)c1NC(=O)CN1CCN(c2nccs2)C(C)C1 (centres undefined) | 107.6% |
| O=C(O)C(F)(F)F.O=C(O)C(F)(F)F.O=S1(=O)CCN(Cc2cccnc2)[C@H]2CCN(c3ncccn3)CC[C@H]21 | 0.02856% |
| O=C(c1cccc(S(=O)(=O)NCCCc2ccco2)c1)N1CCOCC1 | 28.12% |
| Cc1nc(CN2CCc3ncnc(-c4ccncc4)c3CC2)cs1.O=C(O)C(F)(F)F.O=C(O)C(F)(F)F | -2.21% |
| CC(C)C1CN(c2ncccc2Cl)CCC(=O)N1Cc1ccc(F)cc1 (centres undefined) | 6.297% |
| c1cnc(N2CCc3onc(CN4CCOCC4)c3C2)cn1 | 102% |
| Cc1ccsc1[C@@H]1CCN(C(=O)CCC(=O)N2CCCCCC2)C[C@H]1O | -6.445% |
| CN1CCc2nc(N(C)C)nc(N3CCC(O)CC3)c2C1 | 12.64% |
| COCC(=O)N1CC(=O)c2sc(Nc3ccc(F)cc3F)nc2C1 | 92.12% |
| COC(=O)[C@@H]1Cc2ncn(C(C)C)c2CN1S(=O)(=O)Cc1ccccc1 | 1.678% |
| CN(CCOCC(F)(F)F)CC1CCN(CCO)CC1 | -6.866% |
| CN(CCNC(=O)c1scnc1Cl)c1ccccc1 | -4.925% |

| Structure (SMILES) | Percent Effect |
| --- | --- |
| Cc1nc(C2CCN2c2ncccn2)cc(N(C)C)n1 (centres undefined) | 87.93% |
| CCN1CCOCC12CCN(c1nccs1)CC2.O=C(O)C(F)(F)F | -65.58% |
| CCSCCC(C)N(C)C(=O)c1ccc(C)o1 (centres undefined) | 3.019% |
| COCCS(=O)(=O)NC(=O)c1nnn(-c2ccc(F)cc2)c1C1CC1 | -1.625% |
| Cc1ccc(CC(=O)NCC(O)c2cccc(C(F)(F)F)c2)cn1 (centres undefined) | -12.46% |
| O=C(c1ccccc1)N1CCN(C2CCc3ccc(F)cc32)CC1 (centres undefined) | -8.707% |
| O=C(N[C@@H]1CNCCC[C@H]1O)c1ccc(OCCN2CCCC2)cc1 | 0.07573% |
| O=C(CCc1ccc(-n2cnnn2)cc1)Nc1ccncc1 | 118.2% |
| COCC(NC(=O)c1ccc[nH]1)c1cccc(C(F)(F)F)c1 (centres undefined) | -9.811% |
| O=C(CCn1ccc2ccccc21)N1CCN(Cc2cccnc2)CC1 | -2.767% |
| COCCn1ccc(=O)c(OCC(=O)Nc2cccc(C(C)=O)c2)c1C | 6.255% |
| CCOCC1C[C@@H]2OCCN(C(=O)c3ccc[nH]3)[C@H]2C1 (some centres undefined) | -14% |
| CN1C(=O)C2(CCN(C(=O)c3ccccc3)CC2)c2cccc(F)c21.Cl | 2.069% |
| Cc1cc(C(=O)NCCN2CCC(C)CC2)nn1C(C)(C)C | 102.5% |
| CSc1ncc(C(=O)N2C[C@H]3CC[C@@H]2CN(S(=O)(=O)N(C)C)C3)cn1 | -20.31% |
| c1cnn(CC2CN(c3ncnc4c3CCC4)CCO2)c1 (centres undefined) | -17.69% |
| COc1ncccc1NC(=O)N(Cc1ccc(C(N)=O)cc1)C1CC1 | 99.11% |
| CCOC(=O)C1CCN(C(=O)CN2CCCC2c2ccccc2C)CC1 (centres undefined) | -25.1% |
| CCn1cc(CN2CCCN(C(=O)CCc3nccs3)CC2)cn1 | 73.27% |
| Cc1nc([C@H]2C[C@@H]3CCN(Cc4scnc4C)C[C@H]3O2)no1.O=C(O)C(F)(F)F | -18.74% |
| CC(O)c1cn(C2CCN(C(=O)C3(C)CCCCC3)CC2)nn1 (centres undefined) | 29.6% |
| CN(C)S(=O)(=O)c1ccc(CNc2ccc(Cl)cn2)cc1 | -2.882% |
| CC(C)N1CCC[C@H]1C(=O)NCC1CCN(c2cnn(C)c(=O)c2)CC1 | -21.78% |

| Structure (SMILES) | Percent Effect |
| --- | --- |
| CC(=O)Nc1ccc(CC(=O)N2CC(S(=O)(=O)C3CCCCC3)C2)cc1 | 1.653% |
| CC1CN(C(=O)CCc2cc(Br)cs2)CCO1 (centres undefined) | -0.4778% |
| CCOCC(=O)NC(C)c1cc(C)ccc1C (centres undefined) | 4.424% |
| O=C(NC1CCS(=O)(=O)C1)c1cn(C2CC2)c(=O)c2ccccc12 (centres undefined) | 92.4% |
| CC(C)c1nc(C2CCCN2C(=O)CN(C)Cc2ccccc2)no1 (centres undefined) | -1.303% |
| CCC1(C(=O)O)CCCN(C(=O)c2ccc(N3CCN(C)CC3)cc2)C1 (centres undefined) | 4.53% |
| CCOC(=O)NC1CCCN(Cc2ccc(-n3cncn3)c(C)c2)C1 (centres undefined) | 8.303% |
| COc1ccc(CN2CC(O)CN(C(=O)C3CCC3)CC2=O)cc1 (centres undefined) | 125.6% |
| CCc1ccccc1CNC(=O)CNCC(F)(F)F | -0.7333% |
| NC(=O)CSCCC(=O)NCC1CC1 | 101.8% |
| COCCC(=O)N1CC[C@@H](N2CCN(C)CC2)[C@@H]1Cc1ccccc1 | -8.117% |
| O=C(CCn1c(=O)oc2ccccc21)NCC(O)c1ccc(Cl)cc1 (centres undefined) | 131.9% |
| Cn1cnc2c1C(COCC1CC1)CN(Cc1ccc3c(c1)OCO3)C2.O=C(O)C(F)(F)F.O=C(O)C(F)(F)F (centres undefined) | 34.98% |
| CN(CCO)C[C@@H]1CN(Cc2ccccc2-c2ccccc2)C[C@@H]1CO | -1.449% |
| Cc1cccc(-c2nc(C)nn2CC(=O)NC2CCCC2)c1 | 6.583% |
| Cc1ccc(CNC(=O)Nc2nccs2)cn1 | 93.38% |
| CCN(c1ccc(C(=O)NCc2cc[nH]n2)cc1)C(C)C | -0.1162% |
| CCOc1ccc(CNCc2ccc(C(=O)NC)cc2)cc1OCC | -3.882% |
| CCCC(NC(=O)c1cc(C)ccc1C)c1nnn[nH]1 (centres undefined) | -4.44% |
| Cc1cc(F)ccc1NS(=O)(=O)c1cc2c(c(C(=O)O)c1)OCCO2 | 118% |
| O=C(NCCN1CCCCC1)c1scnc1Cl | 1.584% |
| CC(C)(C)CNC[C@H]1Cn2c(-c3ccccc3)cnc2CO1 | -15.45% |
| c1ccc(Oc2cc(CNCC3CNc4ccnn4C3)ccn2)cc1 (centres undefined) | 3.776% |
